The values that follow come from PubChem BioAssay (NCI).

The structures appear in SMILES notation. About 79,000 compounds went through this panel and 15% of them were active in at least one assay; those are over-represented in the sample as a whole. Unmarked numbers belong to inactive results. Activity calls are given as the source filed them. Cut-off read from the data, not from the text of the source: active = growth inhibition above about 70%; inactive = the rest.

Test [1] in a line: NCI Yeast Anticancer Drug Screen. Data for the rad50 strain (AID 155).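 Note: 0% = growth of vehicle-only cultures of the same strain.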 Conditions: S. cerevisiae rad50 strain growth inhibition, stronger effect = higher value. An outline of the steps:
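Yeast carrying a defined DNA repair defect were exposed to test compounds, and growth was compared with vehicle-treated controls to give percent inhibition.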

Test [2] can be described thus: NCI Yeast Anticancer Drug Screen. Data for the mec2-1 strain (AID 157). Conditions: S. cerevisiae mec2-1 strain, stronger effect = higher value. An outline of the steps: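 Each compound was tested on mec2-1 yeast, a strain altered in DNA damage repair or cell cycle control. Growth inhibition is reported relative to vehicle.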
Test [3] can be described thus: NCI Yeast Anticancer Drug Screen. Data for the sgs1 mgt1 strain (AID 161).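 Note: 0% = growth of cultures given vehicle only.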 Conditions: S. cerevisiae sgs1 mgt1 strain, stronger effect = higher value. An outline of the steps: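 Genetically altered yeast, compound exposure, growth inhibition relative to vehicle.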
Test [4] can be described thus: NCI Yeast Anticancer Drug Screen. Data for the cln2 rad14 strain (AID 165).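 Note: 0% = growth equal to vehicle treated cultures.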 Conditions: S. cerevisiae cln2 rad14 strain, stronger effect = higher value. An outline of the steps:
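Test compounds were added to cln2 rad14 yeast cultures; inhibition of growth was then determined by comparison with vehicle treatment.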

Test [5] in a line: NCI Yeast Anticancer Drug Screen. Data for the bub3 strain (AID 167). The note with it: S. cerevisiae bub3 mutant strain, stronger effect = higher value. An outline of the steps: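 Compounds were applied to a genetically altered yeast strain carrying a cell-cycle control defect. Growth inhibition was scored against vehicle-treated controls.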
The nature of test [6]: NCI Yeast Anticancer Drug Screen. Data for the mlh1 rad18 strain (AID 175). Conditions: S. cerevisiae mlh1 rad18 strain growth inhibition, stronger effect = higher value. An outline of the steps: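 Inhibition values reflect reduced growth of mutant yeast versus vehicle-treated controls following compound exposure; the mutations affect DNA damage repair.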
The mark [7] stands for this setting: at 5.0 µM (retest, dose inferred, filed as 0.5).
Setting [8] is: at 50.0 µM (retest, dose inferred, filed as 5.0).

For `CCCCCCCCCCCCCCCc1ncc(C)[nH]1`, the growth inhibition was 69% in test [1] (setting [7]); 69% in test [1] (setting [8]); 99.1% (active) in test [1] (at 50.0 µM); 72% (active) in test [2] (setting [7]); 99% (active) in test [2] (setting [8]); 99.4% (active) in test [2] (at 50.0 µM). For the same compound, the growth inhibition in test [3] (setting [7]) is 91% (active); in test [3] (setting [8]) it was 99% (active); in test [3] (at 50.0 µM), 99.4% (active); in test [4] (setting [7]), 28%; in test [4] (setting [8]), 98% (active); in test [4] (at 50.0 µM) it was 97.4% (active). In addition, the growth inhibition in test [5] (setting [7]) is 75% (active); in test [5] (setting [8]), 99% (active); in test [5] (at 50.0 µM) it was 99.5% (active); in test [6] (setting [7]), 50%; in test [6] (setting [8]) it was 99% (active); in test [6] (at 50.0 µM) it was 99% (active).

As for `COc1ccc(-n2cc(-c3ccc(Cl)cc3)c3c(N)ncnc32)cc1`, the growth inhibition is 20% in test [1] (setting [7]); 99% (active) in test [1] (setting [8]); 95.6% (active) in test [1] (at 50.0 µM); 23% in test [2] (setting [7]); 99% (active) in test [2] (setting [8]); 94.6% (active) in test [2] (at 50.0 µM). Besides, the growth inhibition in test [3] (setting [7]) is 63%; in test [3] (setting [8]), 99% (active); in test [3] (at 50.0 µM), 98.2% (active); in test [4] (setting [7]), 13%; in test [4] (setting [8]), 25%; in test [4] (at 50.0 µM), 87.1% (active). The growth inhibition in test [5] (setting [7]) was 0%; in test [5] (setting [8]) it was 3%; in test [5] (at 50.0 µM) it was 91% (active); in test [6] (setting [7]), 20%; in test [6] (setting [8]), 99% (active); in test [6] (at 50.0 µM), 88% (active).

On to `Cc1c(C(C)(C)C)cc(C(C)(C)C)c(O)c1CN(C)Cc1c(C)c(C(C)(C)C)cc(C(C)(C)C)c1O`, for which the growth inhibition was -3% in test [1] (setting [7]); 8% in test [1] (setting [8]); 99.5% (active) in test [1] (at 50.0 µM); -8% in test [2] (setting [7]); 3% in test [2] (setting [8]); 99.3% (active) in test [2] (at 50.0 µM). Besides, the growth inhibition in test [3] (setting [7]) is 3%; in test [3] (setting [8]), 33%; in test [3] (at 50.0 µM), 99.6% (active); in test [4] (setting [7]), -6%; in test [4] (setting [8]) it was -3%; in test [4] (at 50.0 µM), 99.5% (active). In addition, the growth inhibition in test [5] (setting [7]) is -3%; in test [5] (setting [8]), 13%; in test [5] (at 50.0 µM), 99.4% (active); in test [6] (setting [7]) it was 4%; in test [6] (setting [8]), 17%; in test [6] (at 50.0 µM), 99.5% (active).

For the compound `CCCCCCCCCCCCCCCCCCNC(=S)/N=C/c1c(O)cc(C)oc1=O`, the growth inhibition in test [1] (setting [7]) is 1%; in test [1] (setting [8]), 15%; in test [1] (at 50.0 µM), 16.1%; in test [2] (setting [7]) it was 8%; in test [2] (setting [8]) it was 38%; in test [2] (at 50.0 µM), -13.7%. Besides, the growth inhibition in test [3] (setting [7]) is -15%; in test [3] (setting [8]) it was 8%; in test [3] (at 50.0 µM), 57%; in test [4] (setting [7]), 7%; in test [4] (setting [8]), -13%; in test [4] (at 50.0 µM), -30.1%. In addition, the growth inhibition in test [5] (setting [7]) is -2%; in test [5] (setting [8]) it was -8%; in test [5] (at 50.0 µM), 18.9%; in test [6] (setting [7]) it was 10%; in test [6] (setting [8]), 29%; in test [6] (at 50.0 µM), 15.9%.

Turning to `COc1ccc2c(C)c(N=C=S)c(=O)oc2c1`, the growth inhibition was 35% in test [1] (setting [7]); 79% (active) in test [1] (setting [8]); 60.2% in test [1] (at 50.0 µM); 13% in test [2] (setting [7]); 78% (active) in test [2] (setting [8]); 69% in test [2] (at 50.0 µM). The growth inhibition in test [3] (setting [7]) was 34%; in test [3] (setting [8]) it was 81% (active); in test [3] (at 50.0 µM), 48%; in test [4] (setting [7]) it was 6%; in test [4] (setting [8]), 33%; in test [4] (at 50.0 µM), 1.75%. The growth inhibition in test [5] (setting [7]) is 29%; in test [5] (setting [8]) it was 87% (active); in test [5] (at 50.0 µM), 89% (active); in test [6] (setting [7]), 42%; in test [6] (setting [8]) it was 89% (active); in test [6] (at 50.0 µM), 74.7% (active).

As for `O=C1C=C(Cl)C(=O)C2=C1CCCC2`, the growth inhibition in test [1] (setting [7]) was 10%; in test [1] (setting [8]), 89% (active); in test [1] (at 50.0 µM), 95.2% (active); in test [2] (setting [7]), 11%; in test [2] (setting [8]) it was 98% (active); in test [2] (at 50.0 µM), 70.8% (active). In addition, the growth inhibition was 8% in test [3] (setting [7]); 98% (active) in test [3] (setting [8]); 61.1% in test [3] (at 50.0 µM); -1% in test [4] (setting [7]); 48% in test [4] (setting [8]); 59.2% in test [4] (at 50.0 µM). In addition, the growth inhibition in test [5] (setting [7]) is 1%; in test [5] (setting [8]), 98% (active); in test [5] (at 50.0 µM) it was 99.2% (active); in test [6] (setting [7]), 20%; in test [6] (setting [8]) it was 98% (active); in test [6] (at 50.0 µM), 93.9% (active).

As to `Cc1cc(C(O)(C(F)(F)F)C(F)(F)F)c(I)c(C(O)(C(F)(F)F)C(F)(F)F)c1`, the growth inhibition in test [1] (setting [7]) is 100% (active); in test [1] (setting [8]), 100% (active); in test [1] (at 50.0 µM), 97.3% (active); in test [2] (setting [7]) it was 99% (active); in test [2] (setting [8]) it was 100% (active); in test [2] (at 50.0 µM), 99.2% (active). For the same compound, the growth inhibition in test [3] (setting [7]) is 99% (active); in test [3] (setting [8]) it was 100% (active); in test [3] (at 50.0 µM), 99.2% (active); in test [4] (setting [7]), 98% (active); in test [4] (setting [8]), 99% (active); in test [4] (at 50.0 µM), 89.8% (active). The growth inhibition in test [5] (setting [7]) was 99% (active); in test [5] (setting [8]) it was 99% (active); in test [5] (at 50.0 µM), 98.7% (active); in test [6] (setting [7]), 99% (active); in test [6] (setting [8]) it was 99% (active); in test [6] (at 50.0 µM) it was 98.5% (active).

Turning to `[N-]=[N+]=Nc1c([N+](=O)[O-])c(Cl)nc2ccccc12`, the growth inhibition in test [1] (setting [7]) was 27%; in test [1] (setting [8]), 95% (active); in test [1] (at 50.0 µM) it was 86% (active); in test [2] (setting [7]), 22%; in test [2] (setting [8]), 99% (active); in test [2] (at 50.0 µM), 90.7% (active). Moreover, the growth inhibition is 34% in test [3] (setting [7]); 99% (active) in test [3] (setting [8]); 92% (active) in test [3] (at 50.0 µM); 11% in test [4] (setting [7]); 87% (active) in test [4] (setting [8]); 90.5% (active) in test [4] (at 50.0 µM). Moreover, the growth inhibition in test [5] (setting [7]) is 50%; in test [5] (setting [8]) it was 99% (active); in test [5] (at 50.0 µM), 90.6% (active); in test [6] (setting [7]), 36%; in test [6] (setting [8]), 98% (active); in test [6] (at 50.0 µM), 88.2% (active).

With `CCOC(=O)Cc1[nH]c(C(=O)c2ccccc2)cc1C(=O)c1ccccc1`, the growth inhibition is 20% in test [1] (setting [7]); 87% (active) in test [1] (setting [8]); -44.6% in test [1] (at 50.0 µM); 11% in test [2] (setting [7]); 81% (active) in test [2] (setting [8]); -9.35% in test [2] (at 50.0 µM). Besides, the growth inhibition was -1% in test [3] (setting [7]); 88% (active) in test [3] (setting [8]); -36.1% in test [3] (at 50.0 µM); 7% in test [4] (setting [7]); 97% (active) in test [4] (setting [8]); 5% in test [4] (at 50.0 µM). The growth inhibition in test [5] (setting [7]) is -2%; in test [5] (setting [8]) it was 97% (active); in test [5] (at 50.0 µM), -24.4%; in test [6] (setting [7]), 17%; in test [6] (setting [8]) it was 89% (active); in test [6] (at 50.0 µM), -42.9%.

Turning to `O=S(=O)(Nc1ccc(Cl)cc1)c1ccccc1`, the growth inhibition in test [1] (setting [7]) was -3%; in test [1] (setting [8]), 50%; in test [1] (at 50.0 µM), 76.5% (active); in test [2] (setting [7]), -14%; in test [2] (setting [8]) it was 32%; in test [2] (at 50.0 µM), 46%. Moreover, the growth inhibition is 1% in test [3] (setting [7]); 80% (active) in test [3] (setting [8]); 47.7% in test [3] (at 50.0 µM); -9% in test [4] (setting [7]); 81% (active) in test [4] (setting [8]); 20.9% in test [4] (at 50.0 µM). Further, the growth inhibition is -8% in test [5] (setting [7]); 56% in test [5] (setting [8]); 53.9% in test [5] (at 50.0 µM); -5% in test [6] (setting [7]); 63% in test [6] (setting [8]); 45.5% in test [6] (at 50.0 µM).
